# Data as given in PubChem BioAssay AID720566 (Broad Institute, 2013).
# Measured potencies and affinities stand elsewhere. Activity calls are given as the source filed them.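 Rule for the calls: active = in all runs, an absorbance decrease of 25% or more of the average positive control decrease; inconclusive = runs conflict, with both active and inactive results; inactive = all runs inactive, opposite-direction effects included.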
# Biological target: Protein disulfide-isomerase A6 (Homo sapiens) (UniProt Q15084)
# Test: reduced insulin turbidity driven by ERp5 (PDIA6) – biochemical, absorbance 650 nm, cherry-picked samples, dose response (AID 720566);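 note: negative values mean less insulin aggregation so ERp5 inhibition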
# Chain of Protein disulfide-isomerase A6 (Homo sapiens) (Q15084 whole entry, looked up): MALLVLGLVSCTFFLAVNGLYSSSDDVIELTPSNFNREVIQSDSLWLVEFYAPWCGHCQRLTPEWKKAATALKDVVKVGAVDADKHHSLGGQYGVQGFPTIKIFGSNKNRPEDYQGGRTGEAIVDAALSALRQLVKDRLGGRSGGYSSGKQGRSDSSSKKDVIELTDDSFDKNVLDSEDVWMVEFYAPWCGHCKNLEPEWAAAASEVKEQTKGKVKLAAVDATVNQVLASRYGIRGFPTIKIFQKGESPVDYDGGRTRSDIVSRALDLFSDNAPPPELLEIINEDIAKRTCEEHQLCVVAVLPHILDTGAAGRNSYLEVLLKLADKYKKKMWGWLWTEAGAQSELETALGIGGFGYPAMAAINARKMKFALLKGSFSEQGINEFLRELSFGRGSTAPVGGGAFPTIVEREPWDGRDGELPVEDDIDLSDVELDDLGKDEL
row,SMILES,outcome
1,O=C(C[C@@H]1C[C@H]2c3cc(NC(=O)CC4CC4)ccc3O[C@H]2[C@@H](CO)O1)NCc1ccc(-c2ccccc2)cc1,inactive
2,COCC(=O)N(C)C[C@H]1Oc2cc(C#CC(C)(C)O)ccc2S(=O)(=O)N([C@H](C)CO)C[C@H]1C,inactive
3,O=C(Cc1ccc(NC(=O)C2CCCN(C(=O)C3CC3)C2)cc1)Nc1cccc(C(=O)N2CCCCC2)c1 (stereo not drawn),inactive
4,CN(C)C(=O)C[C@@H]1C[C@H]2c3cc(NS(C)(=O)=O)ccc3O[C@H]2[C@@H](CO)O1,inactive
5,C[C@H](CO)N1C[C@H](C)[C@H](CN(C)Cc2cccc(F)c2)Oc2ncc(Br)cc2C1=O,inactive
6,COC(=O)C[C@H]1C[C@@H]2c3cc(NC(=O)Cc4ccncc4)ccc3O[C@@H]2[C@@H](CO)O1,inactive
7,O=C(C[C@@H]1C[C@H]2c3cc(NS(=O)(=O)c4ccccc4)ccc3O[C@H]2[C@H](CO)O1)NC1CCCCC1,inactive
8,Cc1ccc(NC(=O)c2cccc(S(C)(=O)=O)c2)cc1,inactive
9,COc1cccc(S(=O)(=O)N2CC3(CN(C(=O)Nc4cccc(F)c4)[C@H](CO)c4[nH]c5cc(OC)ccc5c43)C2)c1,inactive
10,COC(=O)C[C@H]1C[C@H]2c3cc(NC(=O)Cc4ccncc4)ccc3O[C@H]2[C@H](CO)O1,inactive
11,O=C(C[C@H]1C[C@@H]2c3cc(NC(=O)C4CCC4)ccc3O[C@@H]2[C@H](CO)O1)NCC(F)(F)F,inactive
12,C/C=C/c1ccc2c(c1)O[C@H](CN(C)Cc1cncnc1)[C@H](C)CN([C@@H](C)CO)S2(=O)=O,inactive
13,C[C@@H]1CN([C@@H](C)CO)C(=O)c2cc(NS(=O)(=O)c3ccccc3)ccc2O[C@H]1CN(C)C(=O)Nc1ccc2c(c1)OCO2,inactive
14,CCCNC(=O)[C@H]1[C@H](CO)[C@H]2Cn3c(ccc(/C=C/c4ccccc4)c3=O)[C@@H]1N2C(C)=O,inactive
15,CN(C)C(=O)C[C@H]1C[C@H]2c3cc(NS(C)(=O)=O)ccc3O[C@H]2[C@H](CO)O1,inactive
16,C[C@@H]1CN([C@H](C)CO)C(=O)c2cccc(NC(=O)Nc3cccc4ccccc34)c2O[C@@H]1CN(C)C(=O)Nc1ccc(C(F)(F)F)cc1,inactive
17,C[C@@H]1CN([C@H](C)CO)C(=O)Cc2cc(NC(=O)Nc3cccc4ccccc34)ccc2O[C@@H]1CN(C)Cc1ccc(C(F)(F)F)cc1,inactive

row,SMILES,outcome
1,C[C@@H]1CN([C@H](C)CO)S(=O)(=O)c2ccc(-c3ccc(F)cc3)cc2O[C@@H]1CN(C)CC1CC1,inactive
2,CCC(=O)Nc1ccc2c(c1)C(=O)N(C)[C@H]1CC[C@H](CC(=O)NCC3CC3)O[C@H]1CO2,inactive
3,Cc1cc(C(=O)Nc2cccc3c2O[C@@H](CN(C)S(=O)(=O)c2ccc(Cl)cc2)[C@@H](C)CN([C@@H](C)CO)C3=O)n(C)n1,inactive
4,CCC[C@@H](CN1CCC[C@H]1CN1C(N)=NC[C@H]1CC(C)C)N1C[C@@H]([C@H](C)CC)N(CCCC2CCCC2)C1=N,inactive
5,C[C@@H]1CN([C@@H](C)CO)C(=O)c2cc(C#CC3(O)CCCC3)cnc2O[C@H]1CN(C)C(=O)Cc1cccnc1,inactive
6,CCC(=O)Nc1ccc2c(c1)C(=O)N(C)[C@H]1CC[C@@H](CC(=O)NCC3CC3)O[C@H]1CO2,inactive
7,C[C@@H]1CN([C@@H](C)CO)C(=O)Cc2cc(NS(=O)(=O)c3cccs3)ccc2O[C@H]1CN(C)C(=O)Nc1ccc(C(F)(F)F)cc1,inactive
8,O=C(NN=c1c(=O)c2ccccc2c1=O)c1ccccc1,inactive
9,C[C@@H]1CN([C@@H](C)CO)C(=O)Cc2cc(NC(=O)Cc3ccccc3)ccc2O[C@@H]1CN(C)C(=O)Nc1ccc(C(F)(F)F)cc1,inactive
10,C/C=C/c1ccc2c(c1)O[C@@H](CN(C)S(C)(=O)=O)[C@H](C)CN([C@H](C)CO)S2(=O)=O,inactive
11,CCc1csc(CCNC(=O)C2CCC(=O)N(CCc3cccc(F)c3)C2)n1 (stereo not drawn),inactive
12,Cc1noc(C)c1NC(=O)Nc1cccc2c1O[C@H](CN(C)S(=O)(=O)c1ccc(Cl)cc1)[C@@H](C)CN([C@H](C)CO)C2=O,inactive
13,C[C@@H]1CN([C@H](C)CO)C(=O)c2cc(NC(=O)Nc3ccc(F)cc3)ccc2O[C@H]1CN(C)Cc1ccc(-c2ccccc2)cc1,inactive
14,CC(C)(C)c1cc(NC(=O)c2ccco2)no1,inactive
15,COC(=O)C[C@@H]1C[C@@H]2c3cc(NC(=O)Cc4ccncc4)ccc3O[C@@H]2[C@H](CO)O1,inactive
16,COc1ccc(NC(=O)N(C)C[C@H]2Oc3ccc(NS(=O)(=O)c4ccccc4)cc3C(=O)N([C@@H](C)CO)C[C@@H]2C)cc1,inactive
